Measured values: PubChem BioAssay AID1159580 (chemical genetic matrix, 2015)
Hit rate of the full screen: of about 5,500 compounds, about 2,000 (36%) were called active. Another 18% or so got no clear call; they are omitted. Rule as the data show it: active = normalized growth mostly below about 0.91 (no sharp cut-off); inconclusive = no clear call, values can overlap the other calls; inactive = mostly above about 0.92. The list shows a part of the results.

Test: chemical genetic growth profiling, strain panel (AID 1159580);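 also: tested at 20 µM; growth read once vehicle control cultures reached saturation at 30 °C; 1 = growth at the plate median or of vehicle wells; lower values mean less growth of the strain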
Conditions: growth OD

Measured: normalized growth

COc1ccc2c(C)cc(=O)oc2c1
inactive: S. cerevisiae deletion strains, locus YJL187C, strain SWE1 (second series), stronger effect = lower value 1.02 | S. cerevisiae deletion strains, locus YJL187C, strain SWE1, stronger effect = lower value 0.997 | S. cerevisiae deletion strains, locus YJR066W, strain TOR1, stronger effect = lower value 0.933 | S. cerevisiae deletion strains, locus YKL009W, strain mrt4, stronger effect = lower value 1.02 | S. cerevisiae deletion strains, locus YKL068W, stronger effect = lower value 1.03 | S. cerevisiae deletion strains, locus YKL085W, strain MDH1 (second series), stronger effect = lower value 1.01 | S. cerevisiae deletion strains, locus YKL085W, strain MDH1, stronger effect = lower value 1.01 | S. cerevisiae deletion strains, locus YKL160W, strain elf1, stronger effect = lower value 1 | S. cerevisiae deletion strains, locus YKL190W, strain CNB1, stronger effect = lower value 1 | S. cerevisiae deletion strains, locus YKR001C, strain vps1, stronger effect = lower value 1.03 | S. cerevisiae deletion strains, locus YKR026C, strain gcn3, stronger effect = lower value 0.991 | S. cerevisiae deletion strains, locus YKR091W, strain srl3, stronger effect = lower value 0.987 | S. cerevisiae deletion strains, locus YLL001W, strain dnm1, stronger effect = lower value 0.986 | S. cerevisiae deletion strains, locus YLL026W, stronger effect = lower value 1 | S. cerevisiae deletion strains, locus YLL041C, strain sdh2, stronger effect = lower value 0.993 | S. cerevisiae deletion strains, locus YLR027C, strain aat2, stronger effect = lower value 0.991 | S. cerevisiae deletion strains, locus YLR039C, strain RIC1, stronger effect = lower value 1.01 | S. cerevisiae deletion strains, locus YLR058C, strain SHM2, stronger effect = lower value 1.01 | S. cerevisiae deletion strains, locus YLR102C, strain apc9, stronger effect = lower value 1.04 | S. cerevisiae deletion strains, locus YLR113W, strain HOG1, stronger effect = lower value 0.998 | S. cerevisiae deletion strains, locus YLR221C, strain rsa3, stronger effect = lower value 0.993 | S. cerevisiae deletion strains, locus YLR258W, strain gsy2, stronger effect = lower value 0.972 | S. cerevisiae deletion strains, locus YLR262C, strain YPT6 (second series), stronger effect = lower value 0.964 | S. cerevisiae deletion strains, locus YLR268W, strain sec22, stronger effect = lower value 1.03 | S. cerevisiae deletion strains, locus YLR320W, strain mms22, stronger effect = lower value 1 | S. cerevisiae deletion strains, locus YLR330W, strain CHS5, stronger effect = lower value 1.01 | S. cerevisiae deletion strains, locus YLR342W, strain FKS1, stronger effect = lower value 0.989 | S. cerevisiae deletion strains, locus YLR357W, strain rsc2, stronger effect = lower value 0.966 | S. cerevisiae deletion strains, locus YLR370C, strain arc18, stronger effect = lower value 0.997 | S. cerevisiae deletion strains, locus YLR371W, strain rom2, stronger effect = lower value 0.998 | S. cerevisiae deletion strains, locus YLR384C, strain iki3, stronger effect = lower value 0.996 | S. cerevisiae deletion strains, locus YLR418C, strain cdc73, stronger effect = lower value 1.03 | S. cerevisiae deletion strains, locus YML016C, strain PPZ1, stronger effect = lower value 1.02 | S. cerevisiae deletion strains, locus YML032C, strain rad52, stronger effect = lower value 1.01 | S. cerevisiae deletion strains, locus YML120C, strain ndi1, stronger effect = lower value 1.02 | S. cerevisiae deletion strains, locus YML124C, strain tub3, stronger effect = lower value 1.02 | S. cerevisiae deletion strains, locus YMR058W, strain fet3, stronger effect = lower value 0.987 | S. cerevisiae deletion strains, locus YMR078C, strain ctf18, stronger effect = lower value 1.03 | S. cerevisiae deletion strains, locus YMR125W, strain sto1, stronger effect = lower value 0.982 | S. cerevisiae deletion strains, locus YMR129W, stronger effect = lower value 1.01 | S. cerevisiae deletion strains, locus YMR205C, strain PFK2, stronger effect = lower value 0.988 | S. cerevisiae deletion strains, locus YMR223W, strain ubp8, stronger effect = lower value 1.02 | S. cerevisiae deletion strains, locus YMR231W, strain pep5, stronger effect = lower value 0.988 | S. cerevisiae deletion strains, locus YMR307W, strain GAS1, stronger effect = lower value 0.994 | S. cerevisiae deletion strains, locus YNL067W, strain RPL9B, stronger effect = lower value 1.01 | S. cerevisiae deletion strains, locus YNL071W, strain lat1, stronger effect = lower value 0.976 | S. cerevisiae deletion strains, locus YNL183C, strain NPR1, stronger effect = lower value 0.933 | S. cerevisiae deletion strains, locus YNL209W, strain ssb2, stronger effect = lower value 1 | S. cerevisiae deletion strains, locus YNL233W, strain BNI4, stronger effect = lower value 1.02 | S. cerevisiae deletion strains, locus YNL248C, strain rpa49, stronger effect = lower value 0.923 | S. cerevisiae deletion strains, locus YNL250W, strain rad50, stronger effect = lower value 1.04 | S. cerevisiae deletion strains, locus YNL271C, strain bni1, stronger effect = lower value 1.03 | S. cerevisiae deletion strains, locus YNL298W, strain CLA4, stronger effect = lower value 1.01 | S. cerevisiae deletion strains, locus YNL307C, strain MCK1, stronger effect = lower value 1.04 | S. cerevisiae deletion strains, locus YNL322C, strain KRE1 (second series), stronger effect = lower value 1 | S. cerevisiae deletion strains, locus YNL322C, strain KRE1, stronger effect = lower value 1.01 | S. cerevisiae deletion strains, locus YNR049C, strain mso1, stronger effect = lower value 0.969 | S. cerevisiae deletion strains, locus YNR052C, strain pop2, stronger effect = lower value 1.02 | S. cerevisiae deletion strains, locus YOL012C, strain htz1 0.756 | S. cerevisiae deletion strains, locus YOL147C, strain pex11, stronger effect = lower value 1.03 | S. cerevisiae deletion strains, locus YOR001W, strain rrp6, stronger effect = lower value 0.97 | S. cerevisiae deletion strains, locus YOR061W, strain CKA2, stronger effect = lower value 1.01 | S. cerevisiae deletion strains, locus YOR069W, strain VPS5, stronger effect = lower value 1.01 | S. cerevisiae deletion strains, locus YOR070C, strain gyp1, stronger effect = lower value 1 | S. cerevisiae deletion strains, locus YOR080W, strain dia2, stronger effect = lower value 0.99 | S. cerevisiae deletion strains, locus YOR083W, strain WHI5, stronger effect = lower value 0.987 | S. cerevisiae deletion strains, locus YOR106W, strain vam3, stronger effect = lower value 0.959 | S. cerevisiae deletion strains, locus YOR136W, strain idh2, stronger effect = lower value 1.03 | S. cerevisiae deletion strains, locus YOR144C, strain elg1, stronger effect = lower value 1.02 | S. cerevisiae deletion strains, locus YOR184W, strain ser1, stronger effect = lower value 1.02 | S. cerevisiae deletion strains, locus YOR231W, strain MKK1, stronger effect = lower value 0.954 | S. cerevisiae deletion strains, locus YOR265W, strain rbl2, stronger effect = lower value 0.996 | S. cerevisiae deletion strains, locus YOR270C, strain vph1, stronger effect = lower value 0.803 | S. cerevisiae deletion strains, locus YOR290C, strain snf2, stronger effect = lower value 1 | S. cerevisiae deletion strains, locus YOR316C, strain cot1, stronger effect = lower value 1.02 | S. cerevisiae deletion strains, locus YPL051W, strain arl3, stronger effect = lower value 1.01 | S. cerevisiae deletion strains, locus YPL078C, strain atp4, stronger effect = lower value 0.994 | S. cerevisiae deletion strains, locus YPL106C, strain sse1, stronger effect = lower value 0.943 | S. cerevisiae deletion strains, locus YPL240C, strain hsp82, stronger effect = lower value 1.01 | S. cerevisiae deletion strains, locus YPL256C, strain CLN2, stronger effect = lower value 1.01 | S. cerevisiae deletion strains, locus YPR119W, strain clb2, stronger effect = lower value 1.02 | S. cerevisiae deletion strains, locus YPR141C, strain kar3, stronger effect = lower value 1.02 | S. cerevisiae deletion strains, locus YPR163C, strain tif3, stronger effect = lower value 1.03 | S. cerevisiae deletion strains, locus YPR167C, strain met16, stronger effect = lower value 1.02 | S. cerevisiae deletion strains, strain wtn01, stronger effect = lower value 1.01 | S. cerevisiae strains, strain wild type, stronger effect = lower value 1.01
